# Measurements from the supplement of paper PMC7393113.
# ± gives the standard deviation of the averaged measurements.
# Test system: iBMDM (immortalised mouse bone-marrow-derived macrophages), LPS-stimulated
# Assay: mitochondrial superoxide (MitoSOX fluorescence) fold increase over unstimulated control; higher = more LPS-induced mitochondrial ROS (less inhibition)
# Details: inhibitor concentration: 500 nM, LPS: 100 ng/ml
# Outline: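 Cells were immortalised mouse bone-marrow-derived macrophages, plated in triplicate and switched to phenol-red-free 1% FCS/DMEM for 20 h. Kinase inhibitors (500 nM, 30 min) preceded MitoSox loading (1 μM, 10 min) and LPS addition (100 ng/ml), with 510/580 nm fluorescence read every 60 min for 4 h. Mitochondrial superoxide is reported as averaged fold induction over untreated macrophages.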
Structure (SMILES),mitochondrial superoxide (time after LPS: 1 h),mitochondrial superoxide (time after LPS: 2 h),mitochondrial superoxide (time after LPS: 4 h)
CC(C)(O)CC(=O)NCCn1ccc2ncnc(Nc3ccc(Oc4cccc(C(F)(F)F)c4)c(Cl)c3)c21,1.14 ± 0.019,1.37 ± 0.12,1.62 ± 0.14
COc1cc(Nc2ncc(F)c(Nc3ccc4c(n3)NC(=O)C(C)(C)O4)n2)cc(OC)c1OC [R406 (free base)],1.23 ± 0.07,1.32 ± 0.041,1.29 ± 0.065
O=C(Nc1ccc(OC(F)(F)F)cc1)c1sccc1NCc1ccnc2ccccc12,1.21 ± 0.044,1.2 ± 0.067,1.25 ± 0.031
CCc1cnn2c(NCc3ccc[n+]([O-])c3)cc(N3CCCC[C@H]3CCO)nc12,1.28 ± 0.066,1.33 ± 0.055,1.63 ± 0.066
C[C@@H](N)[C@H]1CC[C@H](C(=O)Nc2ccncc2)CC1,1.56 ± 0.061,1.67 ± 0.11,1.71 ± 0.065
Cc1csc(-c2nnc(Nc3ccc(Oc4ncccc4-c4ccnc(N)n4)cc3)c3ccccc23)c1,1.35 ± 0.042,1.5 ± 0.038,1.67 ± 0.046
Cc1ccc(NC(=O)c2cccc(C(C)(C)C#N)c2)cc1Nc1ccc2ncn(C)c(=O)c2c1,1.07 ± 0.05,1.14 ± 0.084,1.349 ± 0.011
Cc1ccc(S(=O)(=O)Nc2nc3ccccc3nc2Nc2ccc3nsnc3c2)cc1,1.4 ± 0.089,1.48 ± 0.091,1.56 ± 0.041
COc1ccc(-c2ccc3c(N4CCOC[C@@H]4C)nc(N4CCOC[C@@H]4C)nc3n2)cc1CO,1.14 ± 0.024,1.19 ± 0.031,1.25 ± 0.025
CS(=O)(=O)c1cccc(CNc2nc(Nc3ccc4c(c3)CCC(=O)N4)ncc2C(F)(F)F)c1,1.2 ± 0.044,1.24 ± 0.056,1.3 ± 0.014
COc1cc2nccc(Oc3ccc(NC(=O)NC4CC4)c(Cl)c3)c2cc1C(N)=O [Lenvatinib (E7080)],1.45 ± 0.042,1.71 ± 0.053,1.73 ± 0.15
